Source: paper PMC4552634, “A New Set of Chemical Starting Points with Plasmodium falciparum Transmission-Blocking Potential for Antimalarial Drug Discovery” (PLoS ONE, 2015)
Read-outs that look alike come from different tables or passages of the source. Out of some 13,000 compounds screened, about 3,200 (25%) showed an effect of 50% or more. This is one part of the list.

Tested on: P. falciparum stage V gametocytes
Design: BacTiter-Glo ATP luminescence viability of purified stage V gametocytes in 384-well plates, per cent inhibition versus DMSO
Conditions: 48 h, 5 µM, inhibitor

| Structure (SMILES) | % Inhibition [%] | % Inhibition (% Inhibition) [%] |
| --- | --- | --- |
| CCOC(=O)c1cc(=O)c2ccc(OCC#N)cc2o1 [TCMDC-131302] | 40.87 |  |
| CC(C)N(Cc1cnc2nc(N)nc(N)c2n1)c1ccc(Cl)c(Cl)c1 [TCMDC-137675] | 8.837 |  |
| O=C(Nc1cccc(N2CCC(NCc3cnn(-c4cccc(F)c4)c3)CC2)c1)c1ccncc1 [TCMDC-124666] | 1.522 |  |
| COC(=O)c1ccc(C[C@@H](C)NC[C@H](O)c2cccc(C(F)(F)F)c2)cc1 [TCMDC-131458] |  | 35.35 |
| CCCCCCN1CCC(CNCc2cccc([N+](=O)[O-])c2)CC1 [TCMDC-141211] | 17.53 |  |
| CN(C)c1ccc(CN2CCC(NC(=O)c3ccc(-c4ccc(N(C)C)cc4)s3)CC2)cc1 [TCMDC-134331] | 56.81 |  |
| CCCN(C(=O)c1ccccc1C)c1nnc(-c2ccccc2C)s1 [TCMDC-124386] | 7.474 |  |
| CC[C@H](C)CNC(=O)c1cncc(-c2ccc(CNC3Cc4ccccc4C3)cc2)c1 [TCMDC-134240] | -0.9583 |  |
| O=C(NC1CC1)c1ccc(N2CCC(c3ccccc3)CC2)nc1 [TCMDC-134590] | 17.19 |  |
| CCCC(CCC)n1ccc2c3c(N)nc(N)nc3ccc21 [TCMDC-137949] | 60.59 |  |
| NC(N)=Nc1nc(-c2ccc(NCc3ccc(CNc4cccc(-c5csc(N=C(N)N)n5)c4)cc3)cc2)cs1 [TCMDC-140699] | 83.03 |  |
| COc1ccc(S(=O)(=O)NC2CCN(c3ccnc4cc(Cl)ccc34)C2)cc1 (stereo not drawn) [TCMDC-133649] | 9.561 |  |
| Cn1cc(C(=O)Nc2cccc(-c3cccc(-c4nc5ccccc5[nH]4)c3)c2)n(C)c1=O [TCMDC-137135] | -5.62 |  |
| c1cncc(-c2cccc(CNc3nccc(Nc4ccc(OCCN5CCOCC5)cc4)n3)c2)c1 [TCMDC-134667] | 2.743 |  |
| O=C(c1ccc(-c2ccccn2)s1)N1CCc2cc3nccc(N4CCN5CCC[C@H]5C4)c3cc21 [TCMDC-140047] | 34.48 |  |
| Cc1ccc2cc(NCCCCCCCCON3C(N)=NC(N)=NC34CCCCC4)ccc2n1 [TCMDC-140362] | 9.593 |  |
| CC(C)CCNC(=O)C1Cc2c([nH]c3cc(Br)ccc23)C2(CCN(Cc3ccccc3)CC2)N1 (stereo not drawn) [TCMDC-141258] | 102.3 |  |
| Cc1cccc2[nH]c(-c3ccc(-c4cccc(NC(=O)C(C)CN(C)C)c4)cc3)nc12 (stereo not drawn) [TCMDC-137103] | -53.92 |  |
| O=C(NCCCCN1CCN(c2ccc3c(c2)CCC3)CC1)c1ccc(NC(=O)c2ccc(Cl)cc2)cc1 [TCMDC-138512] | -2.19 |  |
| O=C(Nc1cccc(-c2nn3ccccc3c2-c2ccnc(Nc3cccc(F)c3)n2)c1)c1c(F)ccc(F)c1F [TCMDC-135844] | -56.6 |  |
| CC(=O)N(C)c1cccc(CNc2cc(C)nc(Nc3ccc(C)cc3)n2)c1 [TCMDC-134005] | 7.958 |  |
| Nc1nccc2ccc(-c3ccsc3)cc12 [TCMDC-133431] | 53.31 |  |

| Structure (SMILES) | % Inhibition [%] | % Inhibition (% Inhibition) [%] |
| --- | --- | --- |
| COC(=O)c1ccc(CC(C)NCC(O)c2cccc(C(F)(F)F)c2)cc1 (stereo not drawn) [TCMDC-131438] |  | 6.787 |
| CCOc1ccc2nc3cc(NC(=O)c4ccco4)ccc3c(N)c2c1 [TCMDC-125004] | 120.6 |  |
| C=CCOC(=O)N1CCC(CNCc2cccc(-c3ccc(-c4nc5cccc(C)c5[nH]4)s3)c2)C1.O=C(O)C(F)(F)F (stereo not drawn) [TCMDC-133043] | 63.05 |  |
| O=C(Nc1ccc(-c2cccc(-c3nc4ccc(F)cc4[nH]3)c2)cc1)Nc1ccc(Cl)c(Cl)c1 [TCMDC-133282] | -9.249 |  |
| CCCCNc1nc(NCCCC)c2c(C)c(Cc3ccccc3)c(NCCCC)nc2n1 [TCMDC-138062] | 134 |  |
| NC(N)=Nc1nc(-c2cccc(NC(=O)C(F)(F)F)c2)cs1 [TCMDC-137441] | -3.219 |  |
| O=C(NCc1ccc(S(=O)(=O)N2CCC(CN3CCC(c4c[nH]c5ccccc45)CC3)CC2)s1)c1ccccc1 [TCMDC-140170] | 48.92 |  |
| COC(=O)c1ccc(CC(C)NCC(O)c2cccc3ccccc23)cc1 (stereo not drawn) [TCMDC-131432] | 16.03 |  |
| Cc1ccc(C(=O)Nc2ccc(C)c(OC3CCN(CCC(C)C)C3)c2)cc1 (stereo not drawn) [TCMDC-133981] | -13.13 |  |
| Oc1ccc(Nc2nc(NCc3ccccc3)c3ccccc3n2)cc1 [TCMDC-125641] | -47.6 |  |
| CNCCCCCCOc1ccc(CC(C)NCC(O)c2cccc(C(F)(F)F)c2)cc1 (stereo not drawn) [TCMDC-131523] | 111.6 |  |
| COC(=O)c1ccc(C[C@@H](C)NC[C@H](O)c2cccc(C(F)(F)F)c2)cc1 [TCMDC-131475] |  | 15.4 |
| CCc1cn2c3c(cc(C(=O)N[C@@H](Cc4ccccc4)[C@H](O)CNCc4ccccc4)cc13)N(C)S(=O)(=O)CC2 [TCMDC-135883] | 74.56 |  |
| FC(F)(F)c1cnc(Sc2nnc(-c3ccncc3)o2)c(Cl)c1 [TCMDC-123767] | 83.92 |  |
| Cc1cc2ccc(-c3cccc(CN)c3)cc2nc1N [TCMDC-137624] | 65.41 |  |
| Cc1[nH]c(C)c(-c2ccc(OCc3ccccc3C(F)(F)F)nc2)c(=O)c1Br [TCMDC-135796] | 65.1 |  |
| Cc1[nH]c2c(C)cc(NS(C)(=O)=O)cc2c1C1CCN(CC2CCN(C(=O)/C=C/c3ccc(Cl)c(Cl)c3)CC2)CC1 [TCMDC-140173] | -57.53 |  |
| COc1ccc(CCCc2nc(N)nc(N)c2-c2ccc(Cl)cc2)cc1 [TCMDC-137358] | -7.157 |  |
| Cc1cc(Cl)ccc1OC(C)C(=O)N1CCc2ccccc21 (stereo not drawn) [TCMDC-123620] | -14.46 |  |
| Cc1cc(N[C@@H](Cc2ccccc2)C(=O)NC2CCCC2)nc(NCc2ccccc2C)n1 [TCMDC-134902] | -12.74 |  |
| Cc1cc(C(=O)CN2C(=O)NC(C)(c3cccc4ccccc34)C2=O)c(C)n1Cc1ccco1 (stereo not drawn) [TCMDC-125264] | 12.34 |  |
| O=C(Nc1ccc(-c2ccc(-c3nc4ccccc4[nH]3)cc2)cc1)Nc1ccc(Cl)c(Cl)c1 [TCMDC-133279] | -60.39 |  |

| Structure (SMILES) | % Inhibition [%] | % Inhibition (% Inhibition) [%] |
| --- | --- | --- |
| Cc1ccccc1C1CCN(C2CCC(NC(=O)c3csc(-c4cccc(Cl)c4)n3)CC2)CC1 (stereo not drawn) [TCMDC-134104] | -68.67 |  |
| CCCCOc1cc2[nH]cc(C(=O)OCC)c(=O)c2cc1OCCCC [TCMDC-137523] | 63.76 |  |
| CCN(CC)CCN(Cc1ccc(-c2ccc(C(F)(F)F)cc2)cc1)C(=O)Cn1cc(CCCc2cccc(F)c2F)c(=O)c2ccccc21 [TCMDC-141331] | 81.22 |  |
| CCOC(=O)C1CCN(CCOc2cc(NC(=O)/C=C/c3ccccc3Cl)ccc2Br)CC1 [TCMDC-140963] | -16.5 |  |
| CC(=O)N(C)/N=C/[C@H](CCc1ccccc1)NC(=O)[C@H](CC(C)C)NC(=O)c1cccc(OCCN2CCOCC2)c1 [TCMDC-135821] | 14.53 |  |
| Cc1ccc(C)c2c1[nH]c1ccc(C3=NCCN3)cc12 [TCMDC-137683] | 24.52 |  |
| CN1CCC(N2CCN(Cc3cccc(-c4ccc(-c5nc6ccccc6[nH]5)cc4)c3)CC2)CC1 [TCMDC-133850] | 29.34 |  |
| Cc1cc(O)c2c(c1)OC(C)(C)C=C2C1=CCN(Cc2ccccc2)CC1 [TCMDC-131313] | -37.74 |  |
| O=C(NCCCCN1CC=C(c2ccc3c(c2OCc2ccccc2)CCCC3)CC1)c1ccc(-c2ccc(C(F)(F)F)cc2)cc1 [TCMDC-138746] | -33.61 |  |
| O=S(=O)(NCCN1CCCC1)c1ccc(-c2cccc(CNCCc3cccs3)c2)s1 [TCMDC-132376] | 19.55 |  |
| CN(C)CCNC(=O)N1CCCN(c2ncnc3cc(-c4ccc(Cl)cc4)sc23)CC1 [TCMDC-134387] | 97.42 |  |
| N=C(N)NN=CC(=O)Nc1cc([N+](=O)[O-])cc([N+](=O)[O-])c1 [TCMDC-137446] | 15.96 |  |
| O=c1cc(NCCCNCc2cc(Cl)cc(Cl)c2OCc2ccc(Cl)cc2)[nH]c2ccccc12 [TCMDC-139604] | -52.63 |  |
| O=C(/C=C/c1ccc(Cl)c(Cl)c1)NC1CCN(CCNC(=O)c2cccc(Cl)c2)CC1 [TCMDC-141950] | -32.49 |  |
| COc1ccc(OCCCCON2C(N)=NC(N)=NC2(C)C)cc1 [TCMDC-131732] | 29.82 |  |
| FC(F)(F)c1ccc2nccc(NCc3ccccc3)c2c1 [TCMDC-138259] | -8.95 |  |
| O=C(Nc1ccc(C(=O)OCC(c2ccccc2)c2ccccc2)cc1)N[C@@H](Cc1ccc(O)cc1)C(=O)NC1CCN(Cc2ccc(O)cc2)C1 (stereo partly drawn) [TCMDC-135362] | 9.298 |  |
| O=C(NCCCCN1CCC(c2ccc3ccccc3c2)CC1)c1ccc(NC(=O)c2ccc(Cl)cc2)cc1 [TCMDC-138378] | -9.216 |  |
| COc1cc2c(cc1OC)-c1cc(=Nc3c(C)cc(C)cc3C)n(C)c(=O)n1CC2 [TCMDC-125545] | 16.19 |  |
| N#Cc1cccc(Nc2nccc(Nc3ccc(Oc4ccccc4)cc3)n2)c1 [TCMDC-138558] | -36.77 |  |
| COc1cccc(-n2ncc3c(N/N=C/c4ccc(CN(C)CCN(C)C)cc4)ncnc32)c1 [TCMDC-138728] | 20.85 |  |
| Cc1ccc(C(=O)Cn2nc(-c3ccc(C)c(S(=O)(=O)N4CCCC4)c3)ccc2=O)cc1 [TCMDC-124704] | -26.21 |  |
